Assay outcomes deposited in PubChem BioAssay by National Center for Advancing Translational Sciences (NCATS).
Shown are actives, neighbours in structure and some others; about 5.7% of the full set was active somewhere.
Giardia kill = Giardia lamblia killing; Giardia lamblia trophozoite viability; activity change, % at 7.66 µM, hits read low; hit rate 0.15% among 340,000; AID 540267; in the data active means activity change below about -80%; inconclusive means between about -30% and that limit;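 further: parasites exposed to compound for two days anaerobically before the ATP read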
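ATP-content bioluminescence gauges trophozoite survival. Cells (100/well) receive compound and incubate anaerobically for 48 hrs at 37 deg C; detection reagent follows for 15-30 min at room temperature.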
Nrf2 block = Nrf2 pathway inhibition; A549 ARE-Fluc reporter, luciferase luminescence, 18-24 h; Potency, µM (titrated, usually from 46 µM), for the others: at the top dose activity change, negative = inhibition, usual class: inhibitors; hit rate 2.1% among 360,000; AID 504444; further: potency means the concentration at half of the fitted maximal effect; nearly all actives have a fitted effect of over 60% in size
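A549 ARE_Fluc cells (5000/well, 5% FBS OPTI-MEM) pre-incubated 2 h, then treated with compounds 18-24 h at 37C/5% CO2 in concentration-response. CellTiter-Fluor viability read first; BugLite luciferase luminescence after 15 min at room temperature gives Nrf2 activity.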
KB-3-1 cytotox = KB-3-1 parental cell cytotoxicity | Potency, µM (top dose mostly 46.1 µM), hits mostly cytotoxic | KB-3-1 viability, CellTiter-Glo ATP luminescence, 72 h | hit rate 1.4% among 400,000; further: potency means the concentration at half of the fitted maximal effect; nearly all actives have a fitted effect of over 60% in size
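Viability of parental KB-3-1 cells, measured by CellTiter-Glo luminescence, followed a 72 h incubation at 37 °C with pinned compounds in phenol-red-free DMEM containing 10% FBS.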
PI4K2A inh = blocks human PI4K2A kinase activity | activity change, negative = inhibition, % at 76.9 µM | Q9BTU6 | AID 1346378 | hit rate 0.13% among 420,000 | purified PI4K2A, ADP-Glo luminescence, 1 h; hits give low values; in the data active means activity change below about -50%; inconclusive means mostly about -30% to -49%;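 further: -100% = wells without enzyme as full effect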
Target sequence (Q9BTU6 whole entry, looked up): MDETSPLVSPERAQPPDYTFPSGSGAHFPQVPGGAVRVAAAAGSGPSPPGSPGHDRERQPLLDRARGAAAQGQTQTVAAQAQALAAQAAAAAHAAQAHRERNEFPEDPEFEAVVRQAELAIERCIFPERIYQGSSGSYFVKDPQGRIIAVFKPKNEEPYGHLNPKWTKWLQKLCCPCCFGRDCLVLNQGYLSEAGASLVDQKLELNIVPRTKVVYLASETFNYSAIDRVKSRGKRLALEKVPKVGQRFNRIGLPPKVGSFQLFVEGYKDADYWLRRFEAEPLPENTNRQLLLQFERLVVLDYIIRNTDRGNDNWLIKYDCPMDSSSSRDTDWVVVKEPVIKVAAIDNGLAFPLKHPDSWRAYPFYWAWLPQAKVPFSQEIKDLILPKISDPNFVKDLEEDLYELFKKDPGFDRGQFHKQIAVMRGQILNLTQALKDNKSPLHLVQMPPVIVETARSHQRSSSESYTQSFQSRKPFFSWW
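In this quantitative HTS, ADP production by PI4K2A was quantified luminescently after 1 h at ambient temperature; 100 microM adenosine served as plate-quality control.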
A549 tox = counter-screen for Nrf2 inhibitors: cytotoxicity in A549 cells. hit rate 0.16% among 390,000. A549 ARE-Fluc cells, CellTiter-Fluor viability, 18-24 h. Potency, µM (titrated, usually from 46 µM), without a hit: top-dose activity change, negative = cytotoxicity, actives largely listed as inhibitors; further: potency means the concentration at half of the fitted maximal effect
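Cytotoxicity counterscreen: CellTiter-Fluor fluorescence was measured in A549 ARE_Fluc cells after 18-24 h of compound exposure in a concentration series. The subsequent BugLite luminescent read reports ARE-luciferase activity.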
KB-V1 cytotox = KB-V1 MDR subline cytotoxicity; Potency, µM (highest dose often 46.1 µM), most hits filed as cytotoxic; hit rate 3.4% among 400,000; KB-V1 MDR cells viability, CellTiter-Glo, 72 h; AID 1347076; further: potency means the concentration at half of the fitted maximal effect; nearly all actives have a fitted effect of over 60% in size
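Cells of the MDR subline KB-V1 are plated, dosed with compound at multiple concentrations, and incubated 72 h at 37 degrees C; CellTiter-Glo is then added and luminescence read after 10 min.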
* marks the source's active call; other numbers are inactive results; i = inactive; ? = inconclusive; / = no result shown; [ ] = dose if it differs, or a comment. Unless noted, the call rests on the fitted dose curve; in most records, active means well fitted curve in the direction sought with a large enough effect; inconclusive means small, poorly fitted or top-dose-only effect, or another doubt; inactive means no such curve, though single readings can be large; an effect the other way counts as inactive or inconclusive. Unless noted, on the % scale 0 is the no-effect control and ±100 the full control effect.

SMILES	Giardia kill	Nrf2 block	KB-3-1 cytotox	PI4K2A inh	A549 tox	KB-V1 cytotox
CCC(C)(C(=O)NC1CCCCC1)N(CC1CCCO1)C(=O)CNC(=O)c1ccccc1 (centres undefined)	0	6%	i	2	-6%	?
Cc1ccc(C)c(C(=O)OCC(=O)Nc2cccc(S(=O)(=O)N3CCCCC3)c2)c1	-12	?	15µM*	-3	?	?
CC(=O)c1cccc(NC(=O)c2cnn3c(C)cc(C)nc23)c1	/	/	/	-3	/	/
COC(=O)C1=C(C(=O)OC)[C@@H]2N(C)c3ccccc3[C@@]23C[C@@H](C(=O)OC)N(C(=O)c2cc(C)oc2C)C3=N1	12	18µM*	i	0	-29%	i
CC(C)[C@@H]1Cc2[nH][nH]c(=O)c2[C@H](C)O1	/	/	i	1	/	?
CCC1=[N+](CC(=O)c2ccc(C)cc2)CCn2c(C)ccc21	10	3%	18µM*	-4	1%	i
Cc1c(C(=O)N2CCN(c3cccc(Cl)c3)CC2)cccc1[N+](=O)[O-]	-13	?	i	0	-10%	i
CCOC(=O)c1cnc(Nc2nc3ccccc3o2)nc1C	?	/	11µM*	-4	-3%	i
O=C1c2ccccc2C(=O)c2c(Nc3ccc(CCO)cc3)ccc(O)c21	5	?	i	-19	?	i
CC1CC2C3CCC4=CC(=O)C=CC4(C)[C@@]3(Cl)C(O)CC2(C)C1(O)C(=O)CO (some centres undefined)	19	?	i	-4	-13%	i
COCCNC(=O)c1c(N)[nH]c(C(=O)c2ccc(Br)cc2)c1-c1c(OC)ccc2ccccc12	/	/	/	0	/	/
NC(=O)c1cccc(-c2ccnc3c2CC(C(=O)NCc2ccccc2)O3)c1 (centres undefined)	/	/	3.7µM*	2	/	i
C=C1C=C(C(F)F)n2ncc(C(=O)NCc3ccc(OC)c(OC)c3)c2N1	/	/	i	/	/	i
O=C([C@@H]1C[C@H]1c1ccccc1)N1CCC(Oc2cccnc2)CC1	/	/	/	-4	/	/
COc1ccc(NC(=O)CC2C(=O)N(C)C(=S)N2CCc2ccccc2)cc1 (centres undefined)	-3	?	?	0	-3%	10µM*
O=C(Cn1ncc(Cl)c(Cl)c1=O)N1CCN(S(=O)(=O)c2ccc3ccccc3c2)CC1	-2	?	16µM*	6	-1%	i
CCCN(CC(=O)Nc1cc(C)on1)CC(=O)Nc1ccc(F)c(F)c1F	4	2%	i	-1	-1%	4.6µM*
O=C1c2sc3nc4ccccc4n3c2C(=O)N1c1ccccc1Cl	22	-8%	i	-1	7%	?
O=C(/C=C/c1ccc(C(F)(F)F)cc1)OC(C(=O)NC1CC1)c1ccccc1 (centres undefined)	/	/	i	/	/	i
N=C1C(c2nc3ccccc3[nH]2)=C(O)CN1c1ccccc1	-8	/	23µM*	-3	-7%	?
C(=Nc1ccc(/C=C/c2ccnc3ccccc23)cc1)c1ccc2c(c1)OCO2	/	/	i	/	/	i
CCOC(=O)c1cccc(NC(=O)Nc2ccc3c(c2)N(C)C(=O)c2ccccc2S3)c1	/	21µM*	i	0	-20%	i
Cc1cc(=O)oc2cc(OCCCC[n+]3ccccc3)ccc12	-13	?	i	-2	1%	i
Cc1ccc2oc(/N=C(\N)NC(=O)C(C)(C)C)nc2c1	?	13µM*	i	-5	0%	i
CN1CCc2c(sc(NC(=O)c3ccc(S(=O)(=O)N4CCCCCC4)cc3)c2C(N)=O)C1	-10	?	i	-3	-7%	21µM*
SMILES	Giardia kill	Nrf2 block	KB-3-1 cytotox	PI4K2A inh	A549 tox	KB-V1 cytotox
CCCn1c(CC)nc([N+](=O)[O-])c1S(=O)(=O)c1ccccc1	16	21µM*	?	33	?	i
COc1ccc(CNS(=O)(=O)CC2NCc3cc(OC)ccc32)cc1 (centres undefined)	/	/	/	-4	/	/
COC(=O)[C@]12C[C@H](CC(=O)NCc3cccs3)C(=O)N(Cc3cccc4ccccc34)C1=C[C@H](C(C)C)O[C@@H]2C1CC1	/	/	/	-3	/	/
CC[n+]1c(/C=C(\C)Nc2ccccc2)sc2ccccc21	3	-15%	?	-5	1%	21µM*
CN1CCN(CCCN2c3ccccc3Sc3ccc(S(=O)(=O)N(C)C)cc32)CC1	-6	1%	i	0	-6%	21µM*
Cc1ccc(Cn2c(=O)c3cccnc3n(CC(=O)Nc3cccc(C(F)(F)F)c3)c2=O)cc1	3	5.8µM*	?	-12	5%	i
O=C(Nc1ccc2ccccc2c1)NC1CCCCN(Cc2cccc(Cl)c2)C1=O (centres undefined)	/	/	/	3	/	/
COC(=O)COc1cccc2c(=O)n(CC(=O)NCc3ccc(F)cc3)ccc12	-18	3%	1.5µM*	-5	-11%	?
CCN(CC)S(=O)(=O)c1ccc(C)c(NC(=S)Nc2cccc(S(=O)(=O)N3CCCCCC3)c2)c1	9	23µM*	?	3	-5%	?
CCN1CCN(CNC(=O)c2cnccn2)CC1	10	5%	?	1	-1%	23µM*
C=C[C@H]1CN2CCC1C[C@@H]2C(O)c1ccnc2ccc(OC)cc12 (some centres undefined)	14	9%	i	/	-1%	i
COC(=O)c1cc(NC(=O)c2ccc(Cn3cc(Cl)cn3)o2)cc(C(=O)OC)c1	-13	21µM*	i	3	?	i
Oc1ccc(-c2csc(Nc3ncccn3)n2)cc1	10	?	i	0	1%	i
COc1cccc(C2=NOC(C(=O)Nc3cccnc3)C2)c1 (centres undefined)	3	/	i	0	-16%	16µM*
C[n+]1cc(C(O)(c2ccccc2)c2ccccc2)n2ccccc21	/	?	/	2	2%	/
COc1ccc(N2CCN(C(=O)CSc3nnc4n3C(C)(C)Cc3ccccc3-4)CC2)cc1	2	?	?	4	-7%	5.2µM*
C#CCN1CC(N(C)CCOC(=O)c2occ3ccccc23)CS1(=O)=O (centres undefined)	/	/	/	-4	/	/
Cc1c(C(=O)NCc2cccnc2)oc2ccc(S(=O)(=O)N3CCCCCC3)cc12	-8	?	?	-1	-14%	5.2µM*
COc1ccc2sc(N(CCCN(C)C)C(=O)c3ccc(S(=O)(=O)N4CCc5ccccc5C4)cc3)nc2c1	-2	?	?	-1	?	23µM*
CCOc1ccc(-c2nnc(-c3ccccc3)n2-c2ccccc2)cc1	2	0%	i	-3	-7%	i
COc1ccccc1C(=O)NNC(=S)NC(=O)c1cc(OC)c(OC)c(OC)c1	9	?	i	0	-12%	i
Cc1ccc(S(=O)(=O)c2cc3cc(Br)ccc3oc2=O)cc1	-8	?	21µM*	-1	25%	18µM*
COC[C@H]1CCCN1c1ccc2c(c1)OCCCN(C1CC1)S2(=O)=O	/	/	/	-1	/	/
